Screening data as filed in PubChem.
PI5P4Ka inh – PI5P4K alpha (human) kinase inhibition; PI5P4Kalpha enzyme, ADP-Glo luminescence, 60 min; hits give low values; max response, %; hit rate 1.2% among 330,000; active = max response of -50% or lower; inconclusive = between -30% and -50%; inactive = -30% or higher; also: value at the top dose of about 77 µM
Target sequence (P48426 whole entry, looked up): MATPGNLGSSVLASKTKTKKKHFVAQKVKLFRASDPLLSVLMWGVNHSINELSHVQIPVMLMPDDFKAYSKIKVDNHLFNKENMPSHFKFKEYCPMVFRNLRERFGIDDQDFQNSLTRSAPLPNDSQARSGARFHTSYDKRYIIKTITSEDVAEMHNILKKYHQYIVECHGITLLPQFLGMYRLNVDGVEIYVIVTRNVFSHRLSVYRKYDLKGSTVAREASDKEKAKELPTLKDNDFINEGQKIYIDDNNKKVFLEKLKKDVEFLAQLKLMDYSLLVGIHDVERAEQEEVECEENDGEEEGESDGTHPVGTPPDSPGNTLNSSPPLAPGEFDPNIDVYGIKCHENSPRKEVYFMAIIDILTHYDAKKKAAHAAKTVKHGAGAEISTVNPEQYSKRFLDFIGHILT
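Human PI5P4Kalpha with substrate in 0.038 M HEPES pH 7.4, 0.28 mM EGTA, 0.1% CHAPS, 5% DMSO; reaction started with 5 microM ATP (final), 60 min at room temperature. ADP formed read by ADP-Glo luminescence.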
PI4K2A block – PI4K2A (human) kinase inhibition; hit rate 0.13% among 420,000; Q9BTU6; activity change, negative = inhibition, % at 76.9 µM; purified PI4K2A, ADP-Glo luminescence, 1 h; hits give low values; in the data active = activity change below about -50%; inconclusive = mostly about -30% to -49%
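ADP-Glo luminescence measured ADP generated by PI4K2A enzyme (4 ug/mL before mixing) with 1.2 mM PI substrate (pre-mix) and 300 microM ATP (pre-mix). Tris pH7.5 buffer with MgCl2, Triton X-100; 1 h reaction at ambient temperature.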
CtBP-E1A blk – blocks the CtBP interaction with E1A. AlphaScreen GST-E1A/His-CtBP binding, 1536-well; hits give low values. activity change, % (test concentration not listed). hit rate 0.49% among 340,000. AID 651724
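GST-E1A and His-tagged CtBP (125 nM each as 5X stock) were preincubated with pin-transferred compound for 2 h at 37 °C in the dark, then glutathione donor and nickel acceptor beads were added for 1 h before AlphaScreen reading.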
Six1-Eya2 blk – blocks human Six1 binding to Eya2; Q15475+O00167; AlphaScreen GST-Six1/His-Eya2 binding, biochemical; hits give low values; activity change, % (test concentration not listed); hit rate 0.56% among 360,000
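Compounds are tested against tagged Six1 and Eya2 proteins bridged by glutathione donor and nickel acceptor beads; after a one-hour incubation at 37 °C without light, AlphaScreen emission is recorded.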
Akt phos inh – Akt phosphorylation inhibition. activity change, % for hits at 50 µM. hit rate 0.32% among 360,000. Neuro2A IGF-stimulated pAkt S473 HTRF, 20 min; hits give low values; in the data active = activity change below about -80%; inconclusive = mostly about -51% to -80%
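Neuro2A cells (4,500/well, DMEM with 0.5% FBS) were treated with compound at a single 50 µM final concentration, stimulated with 6 nM IGF for 20 min at 37 °C, and lysed. Phospho-Akt Ser473 was read by HTRF as 665/615 ratio ×10^4.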
Each line names hits and unclear results; the compound was inactive in the other large screens. An excerpt weighted towards active compounds, which were near 1.8% of everything screened. Rule as the data show it, unless noted: active = activity change below about -65%; inconclusive = mostly about -30% to -63%; inactive = weaker than that.

N#C/C(=C/c1ccco1)C(N)=S	PI5P4Ka inh -59
CCOc1cc(/C=C2/C(=N)N3C(=NC2=O)SN=C3S(C)(=O)=O)ccc1OS(=O)(=O)c1ccccc1	PI5P4Ka inh -63 (no result: CtBP-E1A blk)
O=C1C(NS(=O)(=O)c2ccccc2)=C(N2CCN(c3ccc(F)cc3)CC2)C(=O)c2ccccc21	CtBP-E1A blk -88, Six1-Eya2 blk -77
COc1cc(S(=O)(=O)NCc2ccncc2)c(OC)cc1Cl	none
CCOC(=O)CC1=C(C(=O)OCC)C(c2ccncc2)C(C#N)=C(N)O1 (stereo unspecified)	Akt phos inh -116%
COC(=O)c1[nH]c2ccc(C)cc2c1NS(=O)(=O)c1ccc(F)cc1	Akt phos inh -119%
CCOC(=O)CN(C(=O)CNC(=O)c1ccco1)C(C(=O)NC1CCCCC1)c1cccs1 (stereo unspecified)	none
NC(COCc1ccccc1)c1csc(Nc2ccccn2)n1 (stereo unspecified)	CtBP-E1A blk -90, Six1-Eya2 blk -89
Cc1nc(-c2ccc(C(=O)N3CCCC3)cc2)cs1	PI5P4Ka inh inconclusive, PI4K2A block -56
NC(=O)CSc1nnc(-c2ccc(O)cc2)n1Cc1ccco1	CtBP-E1A blk -90, Six1-Eya2 blk -87
CCCCN(C(=O)c1cc(-c2ccco2)nc2ccccc12)c1c(N)n(CCCC)c(=O)[nH]c1=O	PI5P4Ka inh -57
O=C(CN1CCC(NC(=O)C2CCCCC2)CC1)Nc1cccc(F)c1	none
COc1cc2c(cc1OC)C(=O)C(Br)CC2 (stereo unspecified)	PI5P4Ka inh -51, PI4K2A block inconclusive
CCn1c(COc2ccc(C)cc2)nnc1SCC(=O)Nc1ccc2c(c1)OCCO2	Akt phos inh -108%
Cc1cc(C)n(CCOC(=O)c2sc3ccccc3c2Cl)n1	none
O=C(Cn1cnnn1)OCC(=O)c1ccc(Cl)s1	PI5P4Ka inh -66 (no result: Akt phos inh)
CN(C)S(=O)(=O)c1ccc(-c2csc(N/N=C/c3ccco3)n2)cc1	PI5P4Ka inh inconclusive
COCCN(C(=O)c1cc(-c2ccco2)nc2ccccc12)c1c(N)n(Cc2ccccc2)c(=O)[nH]c1=O	PI5P4Ka inh -84 (no result: CtBP-E1A blk)
O=C(CCc1ccccc1)NCC(=O)N/N=C/c1ccc2c(c1)OCO2	none (no result: CtBP-E1A blk)
Oc1c(CN2CCCCC2)cc(COCc2ccccc2)c2cccnc12	Six1-Eya2 blk -85
O=C(O)c1ccccc1-c1ccccc1C(=O)Nc1ccc2oc(=O)c3ccccc3c2c1	Six1-Eya2 blk inconclusive
CCCCCCCC#Cc1ccccc1/C=N/S(=O)c1ccc(C)cc1 (stereo unspecified)	PI5P4Ka inh -100 (no result: CtBP-E1A blk)
O=[N+]([O-])c1cc(CN2CCN(c3cccc(C(F)(F)F)c3)CC2)c2cccnc2c1O	PI5P4Ka inh -68, CtBP-E1A blk -90, Six1-Eya2 blk -70
O=C1CCC(C(=O)Nc2cccc(Br)c2)N1 (stereo unspecified)	none
C=CCNc1nc(NCc2ccc(N(C)C)cc2)c2sc(-c3ccccc3)cc2n1	CtBP-E1A blk -77.1, Six1-Eya2 blk -72.7 (no result: PI5P4Ka inh)
Cc1ccc(C)n1Cc1ccc(C(=O)O)cc1	PI4K2A block inconclusive, Six1-Eya2 blk -71.4 (no result: PI5P4Ka inh)
N#Cc1c(N)sc2c1CCCCCC2	none (no result: PI5P4Ka inh)
Cc1cc(C)n(CCNC(=O)C2CCC(=O)N(CC3CCCCC3)C2)n1 (stereo unspecified)	none
CC(=O)C1C(c2ccc(Br)cc2)c2c(noc2C)CC1(C)O (stereo unspecified)	none
O=C(CCS(=O)(=O)c1ccc(Br)s1)NCc1cccs1	Akt phos inh -82% (no result: PI5P4Ka inh)
Cn1nc(C(C)(C)C)c([N+](=O)[O-])c1C(=O)Nc1ccccc1	none
COc1ccc(C2/C(=C(/O)c3ccc(C)cc3)C(=O)C(=O)N2C)c(OC)c1 (stereo unspecified)	none
Nc1n[nH]c(=S)n1-c1ccc(Cl)cc1	PI5P4Ka inh -54 (no result: CtBP-E1A blk)
CCOC(=O)Cc1c(C)nc2c(-c3ccccc3)c(-c3ccccc3)[nH]n2c1=O	CtBP-E1A blk inconclusive, Six1-Eya2 blk -75 (no result: PI5P4Ka inh)
O=C(Nc1nc(-c2ccccn2)cs1)c1ncc(Cl)c(Cl)c1Cl	CtBP-E1A blk -74, Six1-Eya2 blk inconclusive
Cc1ccc(OCC(=O)Nc2cccc3ccccc23)c([N+](=O)[O-])n1	none (no result: CtBP-E1A blk)
CCNC(=O)C1(C)CCCN(C(=O)COCc2ccccc2)C1 (stereo unspecified)	none
COc1ccc(N=NC2C(=O)N(c3ccccc3)N=C2C)cc1 (stereo unspecified)	CtBP-E1A blk inconclusive, Six1-Eya2 blk -73
COc1ccc(-c2nnc(SCC#CCO)o2)cc1OC	PI5P4Ka inh -55.9
COc1ccc(C)c2sc(NC(=O)c3cccc(N4C(=O)CCC4=O)c3)nc12	none
